Values joined by “and” are separate entries in the source; they are usually repeats but may differ in a detail not shown here. Equal values may be shown once. Records with an inconclusive call do not appear. Some compounds were tested as several samples or in several runs, with calls that do not always agree. Active and inactive are the calls of the source. Calls follow the shape of the dose curve; as a rule, active = well fitted curve in the direction sought with a large enough effect in the repeat runs; inconclusive = weak or mixed curves; inactive = no such curve, though single readings can be large; an effect the other way counts as inactive or inconclusive.

Assay [1] can be described thus: Caspase-3/7 induction in CHO-K1 cells by small molecules, qHTS cell viability counter screen (AID 1346979). Also: nearly all actives have a fitted effect of over 35% in size. Also: potency is read from the fitted curve at half-maximal effect. In short, it runs like this: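 Seeding: 1,500 CHO-K1 cells/well. Rest: 5hr, 37C. Treatment: compounds in DMSO, 16hr. Read: CellTiter-Fluor, 1hr, fluorescence.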
Assay [2] can be described thus: Caspase-3/7 induction in CHO-K1 cells by small molecules, qHTS assay (AID 1346980). Also: nearly all actives have a fitted effect of over 15% in size. In short, it runs like this: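 Wild-type cells were seeded at 1,500 per well and settled 5 hr at 37 C, 5% CO2, then exposed to DMSO-dissolved compounds for 17 hr. Caspase-Glo 3/7 reagent was added, and luminescence was read after 30min at room temperature.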
The nature of assay [3]: Caspase-3/7 induction in HepG2 cells by small molecules, qHTS cell viability counter screen (AID 1346981). Also: nearly all actives have a fitted effect of over 30% in size. Also: potency is read from the fitted curve at half-maximal effect. In short, it runs like this: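 CellTiter-Fluor fluorescence measured viability in the same wells used for Caspase-Glo 3/7. HepG2 (wild type) at 2,000 cells/well were pre-incubated 5 hr, dosed, and given reagent at 16 hr, with 1 hr further at 37C.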
Assay [4] concerns the target Nuclear receptor subfamily 1 group I member 2 (Homo sapiens) (UniProt O75469). The assay can be described thus: Human pregnane X receptor (PXR) small molecule agonists, qHTS assay (AID 1346982). Also: nearly all actives have a fitted effect of over 35% in size. Also: potency is read from the fitted curve at half-maximal effect. The gist of the method: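 Agonist mode: luminescence from ONE-Glo after 24 h compound exposure at 37C in HepG2 cells carrying hPXR-responsive CYP3A4 luciferase, plated in charcoal-stripped serum medium 5 h beforehand.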

Assay [5] concerns the target Nuclear receptor subfamily 1 group I member 2 (Rattus norvegicus) (UniProt Q9R1A7). The assay can be described thus: Rat pregnane X receptor (rPXR) activation by small molecules, qHTS assay (AID 1346983). Also: nearly all actives have a fitted effect of over 20% in size. The settings on record: rPXR luciferase reporter cells, One-Glo luminescence, 24 h; stronger effect = higher value. In short, it runs like this: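 Cell-based rPXR luciferase reporter assay, 2,000 cells per well, rested 5hr at 37 C before compound addition in DMSO, then 24 hr at 37 C. One-Glo reagent was added and luminescence read after 30 min at room temperature.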

Assay [6] deals with Nuclear receptor subfamily 1 group I member 2 (Homo sapiens) (UniProt O75469). As to the kind of experiment: CYP3A4 induction through human pregnane X receptor (PXR) by small molecules, qHTS assay (AID 1346984). Also: nearly all actives have a fitted effect of over 40% in size. Also: potency is read from the fitted curve at half-maximal effect. In short, it runs like this: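 Read-out is luminescence after One-Glo addition, following a 3 hr, 37C incubation with Luciferin-IPA CYP3A4 substrate (3uM final). Before that, compounds were on DPX-2 cells (HepG2 co-transfected with PXR element plus CYP3A4-promoter luciferase) for 24 hr at 37C.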

Assay [7] shares this target. The assay can be described thus: Human pregnane X receptor (PXR) activation by small molecules, qHTS assay (AID 1346985). Also: nearly all actives have a fitted effect of over 40% in size. Also: potency is read from the fitted curve at half-maximal effect. The gist of the method:
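DPX-2 cells (HepG2 co-transfected with a PXR response element and a CYP3A4-promoter luciferase construct) were seeded at 2,000 per well, rested 5 hr at 37C, then exposed to DMSO-dissolved compounds for 24 hr. Activation was read as luciferase luminescence.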

The target in assay [8] is Cytochrome P450 2D6 (Homo sapiens) (UniProt P10635). The assay can be described thus: Cytochrome P450 Family 2 Subfamily D Member 6 (CYP2D6) small molecule antagonists: luciferase reporter qHTS assay (AID 1671196). Also: nearly all actives have a fitted effect of over 50% in size. Also: potency is read from the fitted curve at half-maximal effect. In short, it runs like this:
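CYP2D6 activity was followed as luminescence from its luciferin product after a 1 h NADPH-driven reaction at room temperature. Enzyme-substrate mix and compound were pre-incubated for 10 min, and the signal was read 20 min after adding detection reagent.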

The target of assay [9] is Cytochrome P450 2C19 (Homo sapiens) (UniProt P33261). As to the kind of experiment: Cytochrome P450 Family 2 Subfamily C Member 19 (CYP2C19) small molecule antagonists: luciferase reporter qHTS assay (AID 1671197). Also: nearly all actives have a fitted effect of over 65% in size. Also: potency is read from the fitted curve at half-maximal effect. In short, it runs like this:
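P450-Glo CYP2C19 system: enzyme-substrate mix with compound 10 min at room temperature, then NADPH regeneration solution, 1 h at 37C. Proluciferin-to-luciferin conversion detected by luminescence after 20 min with detection reagent; ketoconazole as positive control.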

The target in assay [10] is Cytochrome P450 2C9 (Homo sapiens) (UniProt P11712). The assay can be described thus: Cytochrome P450 Family 2 Subfamily C Member 9 (CYP2C9) small molecule antagonists: luciferase reporter qHTS assay (AID 1671198). Also: nearly all actives have a fitted effect of over 50% in size. Also: potency is read from the fitted curve at half-maximal effect. The gist of the method: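 CYP2C9 activity was measured with a P450-Glo proluciferin substrate. Enzyme–substrate mix was held with compound for 10 min at room temperature, then NADPH regeneration solution was added for 1 h at 37C. Luciferin product was read as luminescence.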
% is scaled to controls: 0 for no effect and ±100 for the full control effect.

Sequence of Cytochrome P450 2C9 (Homo sapiens) (P11712 whole entry, looked up): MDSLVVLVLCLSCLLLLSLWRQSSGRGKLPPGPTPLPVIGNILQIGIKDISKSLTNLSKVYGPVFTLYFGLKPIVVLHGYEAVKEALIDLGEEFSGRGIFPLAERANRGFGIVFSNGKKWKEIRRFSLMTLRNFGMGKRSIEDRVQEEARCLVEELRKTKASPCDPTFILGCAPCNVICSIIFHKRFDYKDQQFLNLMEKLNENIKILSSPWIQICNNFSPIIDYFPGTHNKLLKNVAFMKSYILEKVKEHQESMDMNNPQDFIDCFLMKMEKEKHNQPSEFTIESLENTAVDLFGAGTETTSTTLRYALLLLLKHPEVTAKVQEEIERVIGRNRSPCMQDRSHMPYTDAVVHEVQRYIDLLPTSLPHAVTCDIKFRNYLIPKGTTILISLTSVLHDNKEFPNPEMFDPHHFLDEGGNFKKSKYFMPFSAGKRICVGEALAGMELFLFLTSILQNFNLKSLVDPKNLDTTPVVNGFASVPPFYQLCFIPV
Sequence of Nuclear receptor subfamily 1 group I member 2 (Homo sapiens) (O75469 whole entry, looked up): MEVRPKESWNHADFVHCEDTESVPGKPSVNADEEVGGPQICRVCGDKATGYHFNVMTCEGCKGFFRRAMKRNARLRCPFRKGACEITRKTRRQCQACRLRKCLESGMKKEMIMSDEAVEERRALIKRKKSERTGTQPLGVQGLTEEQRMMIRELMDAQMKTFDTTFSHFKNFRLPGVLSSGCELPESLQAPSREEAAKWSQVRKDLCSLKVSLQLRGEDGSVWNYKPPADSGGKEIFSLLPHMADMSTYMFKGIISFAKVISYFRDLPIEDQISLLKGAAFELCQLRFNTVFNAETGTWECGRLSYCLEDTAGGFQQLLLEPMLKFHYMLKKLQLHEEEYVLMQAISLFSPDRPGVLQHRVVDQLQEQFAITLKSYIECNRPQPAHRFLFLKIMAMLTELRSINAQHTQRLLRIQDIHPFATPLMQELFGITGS
Sequence of Cytochrome P450 2C19 (Homo sapiens) (P33261 whole entry, looked up): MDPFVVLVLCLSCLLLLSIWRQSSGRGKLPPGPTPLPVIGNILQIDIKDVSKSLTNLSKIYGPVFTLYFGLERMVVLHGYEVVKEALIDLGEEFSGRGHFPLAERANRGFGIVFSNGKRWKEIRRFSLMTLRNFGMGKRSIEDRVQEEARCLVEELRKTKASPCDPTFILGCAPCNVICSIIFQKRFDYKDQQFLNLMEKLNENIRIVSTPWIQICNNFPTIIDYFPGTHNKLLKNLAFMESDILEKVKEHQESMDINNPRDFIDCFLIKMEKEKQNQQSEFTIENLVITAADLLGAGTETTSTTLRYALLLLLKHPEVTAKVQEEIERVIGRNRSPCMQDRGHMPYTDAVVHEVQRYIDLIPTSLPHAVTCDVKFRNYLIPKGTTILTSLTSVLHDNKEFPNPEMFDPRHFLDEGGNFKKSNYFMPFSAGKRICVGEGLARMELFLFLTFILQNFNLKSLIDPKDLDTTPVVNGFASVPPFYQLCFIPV
Sequence of Nuclear receptor subfamily 1 group I member 2 (Rattus norvegicus) (Q9R1A7 whole entry, looked up): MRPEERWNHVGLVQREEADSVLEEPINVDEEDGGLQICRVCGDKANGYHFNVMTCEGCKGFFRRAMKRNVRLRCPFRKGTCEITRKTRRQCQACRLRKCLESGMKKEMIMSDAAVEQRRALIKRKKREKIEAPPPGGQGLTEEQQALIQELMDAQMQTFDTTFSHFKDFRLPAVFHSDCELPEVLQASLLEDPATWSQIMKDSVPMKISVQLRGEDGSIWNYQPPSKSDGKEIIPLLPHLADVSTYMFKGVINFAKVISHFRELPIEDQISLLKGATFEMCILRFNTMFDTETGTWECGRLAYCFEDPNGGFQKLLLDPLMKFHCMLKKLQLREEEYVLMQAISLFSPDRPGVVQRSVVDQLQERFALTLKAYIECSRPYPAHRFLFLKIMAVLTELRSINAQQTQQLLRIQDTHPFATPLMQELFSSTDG
Sequence of Cytochrome P450 2D6 (Homo sapiens) (P10635 whole entry, looked up): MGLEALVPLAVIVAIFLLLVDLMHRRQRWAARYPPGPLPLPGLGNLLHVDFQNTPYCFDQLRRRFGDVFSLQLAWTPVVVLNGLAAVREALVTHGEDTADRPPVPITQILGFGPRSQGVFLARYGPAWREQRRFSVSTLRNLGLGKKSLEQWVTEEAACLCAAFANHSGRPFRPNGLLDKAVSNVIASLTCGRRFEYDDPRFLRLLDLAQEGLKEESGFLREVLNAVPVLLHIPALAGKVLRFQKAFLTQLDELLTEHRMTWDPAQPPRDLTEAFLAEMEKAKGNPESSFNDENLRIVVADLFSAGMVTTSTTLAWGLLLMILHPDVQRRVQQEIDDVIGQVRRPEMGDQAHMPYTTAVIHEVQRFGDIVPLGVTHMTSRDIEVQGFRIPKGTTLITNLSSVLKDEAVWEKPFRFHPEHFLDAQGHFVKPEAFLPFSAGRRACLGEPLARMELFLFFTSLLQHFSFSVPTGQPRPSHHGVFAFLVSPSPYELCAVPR

As to `NC(=Nc1ccccc1)Nc1ccccc1`, the Potency result in assay [1], in assay [2], in assay [6] and in [7] was “inactive” in each case. Besides, the Potency in assay [3] is 20.5 µM (active); in assay [4] it was 3.86 µM (active) and 11.9 µM (active); in [8] it was 212 nM (active) and 617 nM (active); in assay [9], 39.9 µM (active) and inactive; in assay [10], 89.4 µM (active) and inactive. For the same molecule, the max activation in assay [5] was -2.33% (inactive).

Regarding `CCCCCCC(O)CCCCCCCCCCC(=O)O` (centres undefined), the Potency result in assay [1], in assay [2], in assay [3], in [4], in assay [8] and in assay [9] was “inactive” throughout. In assay [10], the Potency entry is “inactive”.

With `Cc1scc2c1N(C(=O)CN1CCN(C)CC1)c1ccccc1NC2=O`, the Potency entry in assay [1], in [2], in assay [3], in assay [4], in assay [8] and in [9] was “inactive” throughout. In addition, the Potency result in assay [10] is “inactive”.

For `Cc1cccc(O)c1C`, the Potency result in assay [1], in assay [2], in [3], in assay [4], in assay [8] and in assay [10] was “inactive” throughout. The Potency in assay [9] was 70.5 µM (active) and inactive.

`CC(=O)O[C@]1(C(C)=O)CC[C@H]2[C@@H]3C[C@H](C)C4=CC(=O)CC[C@]4(C)[C@H]3CC[C@@]21C`: the Potency result in assay [1], in assay [2], in assay [3], in assay [6] and in assay [8] was “inactive” each time. Further, the Potency in assay [4] is 5.44 µM (active); in [7], 1.58 µM (active); in assay [9], 15.9 µM (active); in assay [10], 3.99 µM (active) and 13.8 µM (active).

Take `NC12CC3CC(CC(C3)C1)C2`: the Potency entry in [1], in [2] and in assay [3] was “inactive” throughout.

Regarding `O=S(=O)(O)c1ccc2nc(-c3ccccc3)[nH]c2c1`, the Potency result in assay [1], in [2], in [3], in [4], in [6] and in [7] was “inactive” throughout. Further, the max activation in assay [5] is -3.42% (inactive). For the same molecule, the Potency in assay [8] was 21.4 µM (active) and 13.8 µM (active); in [9], 17 µM (active) and 9.77 µM (active); in [10], 33.9 µM (active) and 19.5 µM (active).

As for `CCn1c2ccccc2c2cc(N)ccc21`, the Potency in [1] is 53.9 µM (active) and inactive and 43.3 µM (active); in assay [3], “inactive and 30.6 µM (active)”; in assay [4], 5.39 µM (active) and 30.6 µM (active) and inactive; in assay [8], 703 nM (active) and 3.99 µM (active) and 10 µM (active); in assay [9] it was 4.43 µM (active) and 31.7 µM (active) and 12.6 µM (active); in assay [10] it was 12.5 µM (active) and 31.7 µM (active) and 28.3 µM (active). The Potency entry in assay [2] was “inactive”.

Consider `O`, for which the Potency result in [1], in assay [2] and in assay [3] was “inactive” throughout.

With `COC(=O)/C=C/c1ccccc1`, the Potency result in assay [1], in [2], in assay [3], in [4], in assay [9] and in assay [10] was “inactive” in each case. Further, the Potency in [8] was 35.6 µM (active) and inactive.

With `OCC(CO)N[C@H]1C[C@](O)(CO)[C@@H](O)[C@H](O)[C@H]1O`, the Potency entry in assay [1], in assay [2], in assay [3], in assay [4], in assay [6] and in [7] was “inactive” each time. For the same molecule, the Potency entry in [8], in [9] and in assay [10] was “inactive” throughout. Also, the max activation in assay [5] was -3.54% (inactive).

For the molecule `Cc1ccc(-c2cc(C(F)(F)F)nn2-c2ccc(S(N)(=O)=O)cc2)cc1`, the Potency in [1] is 48.4 µM (active) and 61.1 µM (active); in [3] it was 60.9 µM (active) and 61.1 µM (active) and inactive; in assay [4], 10.8 µM (active) and 5.45 µM (active) and 13.3 µM (active); in [6], 14.1 µM (active); in [8], 998 nM (active) and 35.6 µM (active) and 15.5 µM (active); in assay [9], 28.1 µM (active) and 50.2 µM (active). The Potency in assay [10] is 12.6 µM (active) and 11.2 µM (active) and 8.71 µM (active). Also, the Potency entry in assay [2] is “inactive”. For the same molecule, the max activation in assay [5] is 0.916% (inactive).

In the case of `CCCCCCCCCCCCCC[P+](CCCC)(CCCC)CCCC`, the Potency in assay [1] was 2.42 µM (active) and 7.7 µM (active); in [3], 54.2 µM (active); in [4] it was 2.16 µM (active) and 6.86 µM (active); in assay [8], 223 nM (active) and 399 nM (active); in assay [9] it was 56.1 µM (active) and 39.9 µM (active); in assay [10], 28.1 µM (active) and 50.2 µM (active). Besides, the Potency result in assay [2] was “inactive”.

Regarding `CCc1cc(C(C)(C)C)c(O)c(C(C)(C)C)c1`, the Potency result in [1], in assay [2], in assay [3] and in assay [8] was “inactive” in each case. The Potency entry is “inactive and 34.4 µM (active)” in assay [4]; 71.7 µM (active) and inactive in assay [9].

As to `Cc1ccc(S(=O)(=O)Oc2ccc(N=Nc3ccc(-c4ccc(N=Nc5c(O)ccc6cc(S(=O)(=O)O)cc(S(=O)(=O)O)c56)c(C)c4)cc3C)cc2)cc1`, the Potency in [1] was 15.4 µM (active) and 10 µM (active); in assay [3], 19.4 µM (active) and 15.9 µM (active); in [4] it was 6.89 µM (active) and inactive; in assay [8], 40.1 µM (active) and 26 µM (active); in [9], 28.4 µM (active) and 51.9 µM (active); in [10], 35.7 µM (active) and 26 µM (active). Further, the Potency result in assay [2] is “inactive”.

`O=C(O)CP(=O)(O)O`: the Potency result in assay [1], in [2], in assay [3], in assay [4], in [8] and in [9] was “inactive” in each case. Moreover, in assay [10], the Potency result was “inactive”.

For the molecule `CCCC(=O)c1ccccc1`, the Potency result in assay [1], in assay [2], in [3], in assay [4], in [9] and in [10] was “inactive” throughout. In addition, in assay [8], the Potency was 31.7 µM (active).

`O=C(Cl)c1cccc(C(=O)Cl)c1`: the Potency entry in assay [1], in assay [2], in assay [3], in [4] and in assay [8] was “inactive” throughout. Also, in assay [9], the Potency is 79.6 µM (active) and inactive.

Source of the values: PubChem BioAssay (Tox21).
